According to PubChem BioAssay AID602440 (Sanford-Burnham Center for Chemical Genomics, 2012):
Among all 360,000 compounds or so, about 2,300 (0.64%) were called active. Shown is part of a subset that was picked to be rich in actives. Values without a mark were called inactive. Cut-off read from the data, not from the text of the source: active = inhibition mostly above about 40% (no sharp cut-off); inactive = mostly below about 27%.

Target: Sentrin-specific protease 8 (Homo sapiens) (UniProt Q96LD8)
Sequence (Q96LD8 whole entry, looked up): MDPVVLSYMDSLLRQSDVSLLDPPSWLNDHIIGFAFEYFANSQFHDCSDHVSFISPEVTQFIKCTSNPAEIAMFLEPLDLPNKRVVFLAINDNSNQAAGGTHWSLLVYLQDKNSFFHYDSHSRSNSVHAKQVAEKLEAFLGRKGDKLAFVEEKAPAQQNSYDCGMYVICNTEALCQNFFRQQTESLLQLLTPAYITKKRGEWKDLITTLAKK
Experiment: human SENP8 protease inhibitors, primary screen, biochemical, fluorescence, Nedd8 protein substrate, uHTS (AID 602440)
Settings: recombinant SENP8, Nedd8 substrate fluorescence; at 20 µM; stronger effect = higher value

First: O=C(NC1CCN(S(=O)(=O)c2ccc(F)cc2)CC1)c1ccccc1
Second: O=C(c1ccccc1)c1ccc(OC(=O)N2CCCC2)cc1
The inhibition of the first is lower: 15.3% for the first, 22.4% for the second.

First: COC(=O)N(C)C[C@@H]1OCc2cnnn2CCCC(=O)N([C@@H](C)CO)C[C@@H]1C
Second: CC(C)C[C@@H](CO)N1CCN(Cc2ccc(O)cc2)CCC1=O
The inhibition of the first is higher: 18.6% for the first, -5% for the second.

Compared with `COc1cc(NC(=O)c2cc([N+](=O)[O-])ccc2Br)ccc1NC(=O)c1ccco1`, `COc1ccc(Cc2nnc(SCC(=O)c3cccc([N+](=O)[O-])c3)n2C)cc1` is lower in inhibition: 32.3% for the first, 10.4% for the second.

First: COc1ccc2c(C(=O)c3ccc(C)cc3)n(CCC(N)=O)[n+]([O-])c2c1
Second: C=CCn1c(SCC(=O)c2ccc(Br)cc2)nnc1C(C)NC(=O)Cc1ccc(OC)cc1 (configuration not stated)
The inhibition of the first is higher: 2.6% for the first, 1.1% for the second.

Going from `COC(=O)c1ccc(S(=O)(=O)N(CCO)Cc2ccccc2)n1C` to `CCS(=O)(=O)Nc1ccc(C(=O)NCCSc2ccccc2)cc1`, the inhibition rises from 21.1% to 23.1%.

Compared with `Cc1cc(NS(=O)(=O)c2ccccc2)no1`, `CC(=O)NS(=O)(=O)c1ccccc1` is lower in inhibition: 11.5% for the first, 0.5% for the second.

First: C/C(=N\NC(=O)c1ccc(C)cc1)C1C(=O)c2ccccc2C1=O
Second: CN(C)C(=O)c1ccc(NC(=O)c2ccccc2-c2ccccc2)cc1
The inhibition of the first is higher: 38.5% for the first, 4.2% for the second.

Compared with `CCN(CC)S(=O)(=O)c1ccc2c3c(cccc13)C(=O)S2`, `Cc1ccc(S(=O)(=O)N2[C@@H](c3cccc4ccccc34)C(C(=O)O)=C[C@H]2C(C)(C)C)cc1` is higher in inhibition: -49.2% for the first, 1.1% for the second.

Compared with `NC(=O)C1CC=CCC1C(=O)OCC(Cl)=C(Cl)Cl` (configuration not stated), `CN(C(=O)COC(=O)CNC(=O)C12CC3CC(CC(C3)C1)C2)c1ccccc1` is higher in inhibition: 1.1% for the first, 2% for the second.

First: Cc1cc(N2C(=O)C(=O)/C(=C(/O)c3ccc(Cl)cc3)C2c2cccc(Br)c2)no1 (configuration not stated)
Second: CS(=O)(=O)c1ccc(C(=O)OCC(=O)NNC(=O)COc2ccc(Cl)cc2)cc1
The inhibition of the first is lower: -138% for the first, 11.8% for the second.

First: O=S1(=O)CCN2C(=N1)SC1=C2CCN(Cc2ccccc2)C1
Second: Cc1ccccc1CN1CCN(C(=O)c2cccc(F)c2)CC1
The inhibition of the first is higher: 21.1% for the first, 17.2% for the second.

First: CC(C)Cc1nnc(NC(=O)CCc2ccccc2)s1
Second: CC(C)Cc1nnc(NC(=O)CCNC(=O)c2ccccc2Cl)s1
The inhibition of the first is lower: 2.2% for the first, 8.4% for the second.

First: CN(C)CCCn1c(SCCN2C(=O)c3ccccc3C2=O)nc2ccccc2c1=O
Second: CCCc1nc(SCC(=O)Nc2ccccc2OC)c2c(=O)n(C)c(=O)n(C)c2n1
The inhibition of the first is lower: 2.7% for the first, 10.5% for the second.

Compared with `O=[N+]([O-])c1ccc(N2CCN(S(=O)(=O)c3ccc4ccccc4c3)CC2)cc1NCc1ccco1`, `O=[N+]([O-])c1ccc(N2CCN(S(=O)(=O)c3ccccc3)CC2)cc1N1CCc2ccccc2C1` is lower in inhibition: 28.5% for the first, -132% for the second.

First: O=C(c1ccc(S(=O)(=O)NCc2ccco2)cc1)N1CCN(c2ccccc2)CC1
Second: O=C(CCN1C(=O)COc2ccccc21)NCCCN1CCN(c2ccc(F)cc2)CC1
The inhibition of the first is higher: 17.9% for the first, 12.7% for the second.

Compared with `O=C(NCCC1CCCCN1S(=O)(=O)c1ccccc1)C(=O)NCC1CCCO1` (configuration not stated), `O=C(CCNC(=O)c1ccc(Br)cc1)NCC(c1ccco1)N1CCCCC1` (configuration not stated) is higher in inhibition: 7.7% for the first, 10.5% for the second.

First: CCCCNC(=O)C(C)N(CCN(C)C)C(=O)CCCN1C(=O)NC(c2ccc(Cl)cc2)C(C(=O)OCc2ccccc2)=C1C (configuration not stated)
Second: NC(=O)C1CC(=O)N(c2ccc(OCC(=O)NCc3ccccc3)cc2)C1 (configuration not stated)
The inhibition of the first is higher: 12.8% for the first, 5.3% for the second.

Going from `C/C(=N/NC(=O)c1ccc(Br)o1)c1ccc(C)o1` to `CC(=O)NC(Cc1ccc(F)cc1)C(=O)O` (configuration not stated), the inhibition rises from -3.6% to 2%.

First: O=C(c1cccc(F)c1)N1CCC(O)(c2cccnc2)CC1
Second: CN(C)C(=O)c1cccc(-c2cnc3c(NC=O)cc(-c4ccc(C(=O)N5CCOCC5)cc4)cn23)c1
The inhibition of the first is higher: 18.5% for the first, -177% for the second.

Compared with `CC(C)(C)NC(=O)NC(=O)COC(=O)C1(C)CC1(Cl)Cl` (configuration not stated), `CCC(=O)c1ccc(OCC(=O)OCC(=O)N2CCc3ccccc3C2)cc1` is higher in inhibition: 12.9% for the first, 18.9% for the second.

First: COc1ccc(OC)c(NC(=O)c2ccc3c(c2)CCN3S(C)(=O)=O)c1
Second: COc1ccc(OC)c(C(O)c2nc3ccccc3n2C)c1 (configuration not stated)
The inhibition of the first is lower: 3% for the first, 15.4% for the second.

First: Cc1nc(C(=O)NCc2ccccc2)sc1C1(C)CC(c2cccnc2)=NO1 (configuration not stated)
Second: Cc1ccc(CNC(=O)C2(C(F)(F)F)C/C(=C\Cc3ccccc3)CCCO2)o1 (configuration not stated)
The inhibition of the first is lower: 8.5% for the first, 12.6% for the second.

First: CC(=O)N/C(=C\c1ccc(F)cc1)C(=O)NC(Cc1ccccc1)C(=O)O (configuration not stated)
Second: CC(C)[C@H](NC(=O)N1c2ccccc2NC(=O)[C@@H]1C(C)C)C(=O)N[C@H](C(=O)O)c1ccccc1
The inhibition of the first is lower: 2.6% for the first, 37% for the second.

Compared with `COc1ccc([C@H]2N[C@]3(CCCN(Cc4ccco4)C3=O)[C@H]3C(=O)N(C)C(=O)[C@@H]23)cc1`, `CCN1C(=O)[C@@H]2[C@@H](c3ccc(-c4ccccc4)cc3)N3CCCC[C@@]3(C(=O)OC)[C@@H]2C1=O` is higher in inhibition: -14% for the first, 3.1% for the second.

Compared with `O=C(CSc1ccc([N+](=O)[O-])cn1)Nc1ccc(N2CCOCC2)cc1`, `O=[N+]([O-])c1ccc(N2CCN(c3ccc(O)cc3)CC2)c(Cl)c1` is lower in inhibition: 37.7% for the first, 26.5% for the second.

Compared with `O=C(Nc1ccc(C(=O)NCc2ccccc2Cl)cc1)C1=CSCCO1`, `CCc1ccc(C(=O)NC(=S)Nc2ccccc2N2CCOCC2)cc1` is higher in inhibition: -35.3% for the first, 30.3% for the second.

Compared with `Cn1nc(C(F)(F)F)c(C(=O)Nc2cccc(C(F)(F)F)c2)c1SCc1ccc(Cl)cc1`, `FC(F)(F)c1cc(C(F)(F)F)c2ccc(N3CCN(c4ccccc4)CC3)nc2n1` is lower in inhibition: 5.4% for the first, -2.9% for the second.

First: CCCCn1c(N)c(N(CC(C)C)C(=O)c2ccc(Br)o2)c(=O)[nH]c1=O
Second: CCn1c(=O)cc(SCC(=O)NCCC2=CCCCC2)c2ccccc21
The inhibition of the first is higher: -3.8% for the first, -40.2% for the second.

First: COc1cc(C(=S)N2CCOCC2)cc(OC)c1OC(=O)c1ccc([N+](=O)[O-])cc1[N+](=O)[O-]
Second: COc1cc(C(=S)N2CCOCC2)cc(OC)c1OC(=O)c1cc([N+](=O)[O-])c(C)c([N+](=O)[O-])c1
The inhibition of the first is lower: 11.9% for the first, 27.5% for the second.

Going from `NNC(=O)CNC(c1ccccc1)c1cc(Cl)ccc1NC(=O)c1ccccc1` (configuration not stated) to `CCOC(=O)c1ccc(COC(=O)CCc2nc(-c3ccccc3)c(-c3ccccc3)o2)cc1`, the inhibition falls from 2.6% to -13.2%.

First: CC(C)c1cc(Cn2c3ccccc3c(=O)n2C(C)Cn2cc(C3CC3)nn2)on1 (configuration not stated)
Second: COc1cccc(N2CC(C(=O)NCc3n[nH]c(=O)c4ccccc34)CC2=O)c1 (configuration not stated)
The inhibition of the first is lower: -395% for the first, -0.8% for the second.

Compared with `Cc1cc(C)cc(OCC(=O)Nc2ccc(N3CCOCC3)cc2N2CCOCC2)c1`, `COc1ccc2[nH]c3c(c2c1)CCN1C(=O)C(CC(=O)NCCc2ccccn2)C[C@H](C(=O)N2CCOCC2)[C@@]31C` (some centres not stated) is lower in inhibition: 17.3% for the first, -3.3% for the second.

First: CCOc1cc(NC(=O)Nc2ccccc2)c(OCC)cc1NC(=O)CC
Second: O=C(NCCOc1ccccc1)c1ccccc1F
The inhibition of the first is lower: -0.4% for the first, 5.5% for the second.

First: Cc1ccc(-c2nn(-c3cccc(F)c3)cc2CNCCc2ccncc2)o1
Second: Cc1ccc(Cl)c(OCC(=O)N2CCc3ccccc3C2)c1
The inhibition of the first is lower: -178% for the first, 20.7% for the second.

First: CONC(=O)c1cc(OCC(F)(F)F)ccc1OCC(F)(F)F
Second: O=C(NC1CC1)C1=C[C@H](c2coc3ccccc3c2=O)C[C@H](OCCCCO)O1
The inhibition of the first is higher: 21.1% for the first, -5% for the second.

For `COc1ccc(C(=O)c2c3ccc([N+](=O)[O-])cc3[n+]([O-])n2CCCN)cc1`, the inhibition was 48.4% (active).
`O=C(NC1=CC(=O)c2ccccc2C1=O)c1ccccc1` was tested, and the inhibition was 44.7% (active).
`O=C1C=C(NS(=O)(=O)c2ccccc2)C(=O)c2ccccc21` was tested, and the inhibition was 51.3% (active).
For `CC(C)Cc1nnc(NC(=O)CCC(=O)Nc2ccc3cn[nH]c3c2)s1`, the inhibition was 42.9% (active).
With `O=C(c1ccccc1)N1CCN(c2ccc([N+](=O)[O-])c(NCc3ccco3)c2)CC1` the inhibition was 41.8% (active).
In the case of `O=C(c1cccc(F)c1)N1CCN(c2ccc([N+](=O)[O-])c3cccnc23)CC1`, the inhibition is reported as 41.3% (active).
`O=C1NNC(c2ccccc2)=N/C1=C\c1ccc(Cl)cc1` was tested, and the inhibition was 64% (active).
`CCC(C)[C@H](NC(=O)N1c2ccccc2NC(=O)[C@@H]1C(C)C)C(=O)N[C@@H](Cc1ccccc1)C(=O)O` (some centres not stated) was tested, and the inhibition was 53.4% (active).
For `O=C(NCCCN1CCN(c2ccc(F)cc2)CC1)Nc1ccc([N+](=O)[O-])cc1`, the inhibition was 44.8% (active).
With `COc1cc(C(=S)N2CCOCC2)cc(OC)c1OC(=O)c1cc([N+](=O)[O-])cc([N+](=O)[O-])c1` the inhibition was 40.9% (active).
For `Cc1cccc(OCC(=O)NC(=S)Nc2ccccc2N2CCOCC2)c1`, the inhibition was 43.3% (active).
For `CC(C)CC[n+]1ccn(C2=C([O-])c3ccccc3C(=O)/C2=N\S(=O)(=O)c2ccccc2)c1`, the inhibition was 54% (active).
With `CCOc1cc(NC(=O)c2ccccc2C(=O)O)c(OCC)cc1NC(=O)c1ccccc1F` the inhibition was 50.6% (active).
For `CCOc1c(Br)cc(/C=C2\C(=O)N(CCC#N)N=C2C)cc1OC`, the inhibition was 50.8% (active).
In the case of `CC1=C/C(=N\OS(=O)(=O)c2ccccc2)C=CC1=O`, the inhibition is reported as 52.9% (active).
In the case of `O=C(COc1ccccc1)N1CCc2ccccc2C1`, the inhibition is reported as 42.5% (active).
`O=[N+]([O-])c1ccc(N2CCSCC2)cc1O` was tested, and the inhibition was 57% (active).
